Measurements published in the supplement of paper PMC10849652.
Targets with a hit are over-represented here; the source holds about 7,900 in all. About 0.6% of all pairs of compound and target were hits.

Compound: C[C@@H](Oc1cc(-c2cnn(C3CCNCC3)c2)cnc1N)c1c(Cl)ccc(F)c1Cl [crizotinib]
Experiment: log2 fold change, soluble protein after heating vs DMSO (PISA); higher = thermal stabilisation; K562 cells, 10 uM, 30 min; active = over 0.2 and 3.5 SD of the protein, either way, in both replicates (recomputed)
Method in brief: (§1)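 Thermal stability values are relative to control samples and come from duplicates. They are expressed as log2 fold changes. For measurement, K562 cells (2×10^6 cells/mL) received 10 μM compound for 30 min, and aliquots were heated for 3 min over 48°C-58°C, pooled, and extracted at 4°C in PBS with 0.5% NP-40. Soluble protein, the supernatant after 21,000xg for 90 min, was quantified by TMTpro 16plex LC-MS/MS with equalised channel sums.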

Sequence of UniProt Q9NZ09 (Q9NZ09 whole entry, looked up): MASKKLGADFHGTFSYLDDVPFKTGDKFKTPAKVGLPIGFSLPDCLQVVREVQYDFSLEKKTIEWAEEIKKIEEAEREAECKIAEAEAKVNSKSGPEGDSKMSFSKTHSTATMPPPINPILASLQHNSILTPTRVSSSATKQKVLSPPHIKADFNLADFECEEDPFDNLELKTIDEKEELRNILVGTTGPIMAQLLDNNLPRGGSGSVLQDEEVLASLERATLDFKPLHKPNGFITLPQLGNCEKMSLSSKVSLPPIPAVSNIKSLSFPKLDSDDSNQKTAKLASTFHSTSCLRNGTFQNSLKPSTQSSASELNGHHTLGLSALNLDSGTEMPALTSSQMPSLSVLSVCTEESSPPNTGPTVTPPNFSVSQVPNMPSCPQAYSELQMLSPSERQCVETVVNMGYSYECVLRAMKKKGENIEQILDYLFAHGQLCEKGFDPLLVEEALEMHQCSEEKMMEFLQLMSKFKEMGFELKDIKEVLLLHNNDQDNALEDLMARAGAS
Sequence of UniProt Q8N1B4 (Q8N1B4 whole entry, looked up): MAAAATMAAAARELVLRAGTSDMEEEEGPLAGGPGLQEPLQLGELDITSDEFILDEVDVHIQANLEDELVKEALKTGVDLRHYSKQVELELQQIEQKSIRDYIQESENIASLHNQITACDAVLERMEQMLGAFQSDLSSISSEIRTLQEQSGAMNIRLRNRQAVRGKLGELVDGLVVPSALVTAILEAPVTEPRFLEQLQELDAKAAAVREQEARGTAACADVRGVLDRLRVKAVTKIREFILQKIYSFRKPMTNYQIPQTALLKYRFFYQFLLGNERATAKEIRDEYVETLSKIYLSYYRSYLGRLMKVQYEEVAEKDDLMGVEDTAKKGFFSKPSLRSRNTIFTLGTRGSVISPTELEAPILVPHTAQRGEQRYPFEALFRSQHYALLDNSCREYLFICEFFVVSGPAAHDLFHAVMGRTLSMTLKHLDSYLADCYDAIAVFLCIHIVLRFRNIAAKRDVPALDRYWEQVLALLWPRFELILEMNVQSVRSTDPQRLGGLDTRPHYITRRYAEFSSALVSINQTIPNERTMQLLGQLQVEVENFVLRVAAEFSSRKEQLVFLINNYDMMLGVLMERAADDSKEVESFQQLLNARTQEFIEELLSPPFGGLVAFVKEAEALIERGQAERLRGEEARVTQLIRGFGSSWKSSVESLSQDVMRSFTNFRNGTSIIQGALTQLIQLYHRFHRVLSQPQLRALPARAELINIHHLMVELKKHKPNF
Sequence of UniProt P21796 (P21796 whole entry, looked up): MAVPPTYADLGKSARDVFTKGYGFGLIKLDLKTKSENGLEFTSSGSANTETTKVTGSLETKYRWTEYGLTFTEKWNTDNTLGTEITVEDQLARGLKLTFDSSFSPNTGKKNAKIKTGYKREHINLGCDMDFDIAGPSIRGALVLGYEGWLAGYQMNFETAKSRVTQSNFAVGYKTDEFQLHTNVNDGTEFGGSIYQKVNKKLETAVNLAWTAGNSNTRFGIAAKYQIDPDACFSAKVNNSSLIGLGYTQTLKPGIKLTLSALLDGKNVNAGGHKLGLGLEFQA
Sequence of UniProt P13010 (P13010 whole entry, looked up): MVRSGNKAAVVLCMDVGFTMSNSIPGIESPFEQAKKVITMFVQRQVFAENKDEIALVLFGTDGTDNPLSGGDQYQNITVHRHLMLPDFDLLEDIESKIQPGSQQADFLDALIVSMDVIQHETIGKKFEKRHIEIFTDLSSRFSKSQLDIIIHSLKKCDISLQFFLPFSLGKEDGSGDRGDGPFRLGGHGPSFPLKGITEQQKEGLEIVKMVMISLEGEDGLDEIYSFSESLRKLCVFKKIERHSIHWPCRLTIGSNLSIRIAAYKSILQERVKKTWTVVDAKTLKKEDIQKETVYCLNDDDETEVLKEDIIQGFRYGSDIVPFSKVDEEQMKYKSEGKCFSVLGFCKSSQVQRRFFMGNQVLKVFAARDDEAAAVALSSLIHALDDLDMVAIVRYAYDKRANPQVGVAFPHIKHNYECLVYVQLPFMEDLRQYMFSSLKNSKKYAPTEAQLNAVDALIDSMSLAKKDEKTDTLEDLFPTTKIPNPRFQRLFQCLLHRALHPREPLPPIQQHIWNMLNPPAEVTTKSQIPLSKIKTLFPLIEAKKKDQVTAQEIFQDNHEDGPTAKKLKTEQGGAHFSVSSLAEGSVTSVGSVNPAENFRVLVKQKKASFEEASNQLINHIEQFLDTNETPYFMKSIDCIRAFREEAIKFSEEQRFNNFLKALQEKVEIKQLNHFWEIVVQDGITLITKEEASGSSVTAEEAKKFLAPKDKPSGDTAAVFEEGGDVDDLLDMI
Sequence of UniProt Q5U3C3 (Q5U3C3 whole entry, looked up): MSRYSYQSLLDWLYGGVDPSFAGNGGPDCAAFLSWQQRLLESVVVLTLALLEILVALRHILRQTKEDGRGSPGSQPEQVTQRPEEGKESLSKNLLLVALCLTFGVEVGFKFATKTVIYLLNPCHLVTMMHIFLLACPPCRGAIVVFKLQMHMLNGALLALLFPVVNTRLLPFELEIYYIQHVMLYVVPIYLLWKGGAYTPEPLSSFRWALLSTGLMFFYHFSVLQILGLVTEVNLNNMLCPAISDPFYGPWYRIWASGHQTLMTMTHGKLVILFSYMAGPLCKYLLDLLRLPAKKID
Sequence of WASHC2C, A0A096LPC5 (A0A096LPC5 whole entry, looked up): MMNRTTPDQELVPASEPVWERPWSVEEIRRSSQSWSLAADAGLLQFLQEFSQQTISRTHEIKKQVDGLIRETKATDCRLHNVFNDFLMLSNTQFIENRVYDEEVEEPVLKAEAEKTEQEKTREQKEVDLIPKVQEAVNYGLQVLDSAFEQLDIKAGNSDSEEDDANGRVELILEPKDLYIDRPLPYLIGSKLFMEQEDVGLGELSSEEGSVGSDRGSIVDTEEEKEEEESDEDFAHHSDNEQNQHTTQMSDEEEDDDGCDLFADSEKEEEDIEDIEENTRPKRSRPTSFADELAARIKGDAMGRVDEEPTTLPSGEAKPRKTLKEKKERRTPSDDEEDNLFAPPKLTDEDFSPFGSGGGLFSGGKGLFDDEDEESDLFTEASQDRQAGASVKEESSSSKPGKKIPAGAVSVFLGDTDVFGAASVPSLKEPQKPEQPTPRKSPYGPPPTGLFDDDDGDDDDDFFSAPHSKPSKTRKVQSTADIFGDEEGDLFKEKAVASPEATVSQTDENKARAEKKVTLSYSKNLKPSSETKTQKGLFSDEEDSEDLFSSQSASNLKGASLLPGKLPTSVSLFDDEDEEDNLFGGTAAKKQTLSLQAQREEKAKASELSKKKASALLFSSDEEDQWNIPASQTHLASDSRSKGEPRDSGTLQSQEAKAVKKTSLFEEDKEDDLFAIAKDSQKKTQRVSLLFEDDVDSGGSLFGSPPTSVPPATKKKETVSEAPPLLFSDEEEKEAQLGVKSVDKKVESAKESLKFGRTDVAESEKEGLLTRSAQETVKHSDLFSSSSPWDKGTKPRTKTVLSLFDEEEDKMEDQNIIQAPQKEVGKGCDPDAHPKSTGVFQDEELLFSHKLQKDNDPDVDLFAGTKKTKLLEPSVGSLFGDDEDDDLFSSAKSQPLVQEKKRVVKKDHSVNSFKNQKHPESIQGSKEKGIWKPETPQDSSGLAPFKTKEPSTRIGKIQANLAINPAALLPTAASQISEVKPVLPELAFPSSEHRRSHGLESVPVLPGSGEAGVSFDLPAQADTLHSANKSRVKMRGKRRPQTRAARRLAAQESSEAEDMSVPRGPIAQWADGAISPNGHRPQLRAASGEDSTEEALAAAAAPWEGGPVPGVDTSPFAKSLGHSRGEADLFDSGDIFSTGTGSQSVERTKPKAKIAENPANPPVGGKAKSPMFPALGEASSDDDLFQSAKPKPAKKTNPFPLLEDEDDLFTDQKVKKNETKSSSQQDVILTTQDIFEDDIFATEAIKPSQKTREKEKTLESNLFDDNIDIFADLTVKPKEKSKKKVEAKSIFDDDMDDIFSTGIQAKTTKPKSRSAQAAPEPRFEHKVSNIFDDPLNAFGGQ
Sequence of UniProt Q9Y4E8 (Q9Y4E8 whole entry, looked up): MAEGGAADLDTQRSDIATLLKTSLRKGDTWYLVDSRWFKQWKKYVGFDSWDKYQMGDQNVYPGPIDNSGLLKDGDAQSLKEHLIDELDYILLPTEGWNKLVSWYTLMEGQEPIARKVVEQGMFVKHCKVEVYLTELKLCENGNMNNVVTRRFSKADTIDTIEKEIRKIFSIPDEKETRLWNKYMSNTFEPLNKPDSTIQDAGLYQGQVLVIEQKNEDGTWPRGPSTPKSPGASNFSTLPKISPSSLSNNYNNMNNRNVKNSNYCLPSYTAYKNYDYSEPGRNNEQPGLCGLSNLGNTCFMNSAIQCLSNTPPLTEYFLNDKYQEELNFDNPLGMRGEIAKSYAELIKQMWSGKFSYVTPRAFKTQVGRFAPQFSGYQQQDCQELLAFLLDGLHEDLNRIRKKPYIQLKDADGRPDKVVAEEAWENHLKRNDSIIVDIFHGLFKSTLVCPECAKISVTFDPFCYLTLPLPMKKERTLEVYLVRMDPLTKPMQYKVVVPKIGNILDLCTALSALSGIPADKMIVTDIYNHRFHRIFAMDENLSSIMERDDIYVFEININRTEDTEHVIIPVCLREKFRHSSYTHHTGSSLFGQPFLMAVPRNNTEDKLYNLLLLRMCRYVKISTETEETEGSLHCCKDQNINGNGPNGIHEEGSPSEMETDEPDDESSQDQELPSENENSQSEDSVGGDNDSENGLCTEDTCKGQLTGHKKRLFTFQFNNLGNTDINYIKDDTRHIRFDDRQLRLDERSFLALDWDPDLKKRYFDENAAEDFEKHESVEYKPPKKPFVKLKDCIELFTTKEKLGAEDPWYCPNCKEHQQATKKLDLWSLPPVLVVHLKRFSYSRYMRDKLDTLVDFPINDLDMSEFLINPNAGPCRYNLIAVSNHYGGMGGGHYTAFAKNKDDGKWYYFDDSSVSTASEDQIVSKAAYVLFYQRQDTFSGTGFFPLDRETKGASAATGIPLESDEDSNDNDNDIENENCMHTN
Sequence of UniProt P02585 (P02585 whole entry, looked up): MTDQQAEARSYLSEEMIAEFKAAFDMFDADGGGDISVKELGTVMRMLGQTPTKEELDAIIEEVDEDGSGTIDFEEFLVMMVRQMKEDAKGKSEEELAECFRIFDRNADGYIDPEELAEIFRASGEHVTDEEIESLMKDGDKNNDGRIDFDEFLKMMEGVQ

log2 fold change, active:
TMEM106B (UniProt Q9NUM4) -0.382
VAMP7 (UniProt P51809) -0.299
WASH2P (UniProt Q6VEQ5) -0.321
TMEM263 (UniProt Q8WUH6) -0.717

log2 fold change, inactive:
TSG101 (UniProt Q99816) -0.094
VTA1 (UniProt Q9NP79) -0.049
VDAC1 (UniProt P21796) 0.076
WASHC2C, A0A096LPC5 -0.363
VTI1B (UniProt Q9UEU0) -0.089
UBE2Q1 (UniProt Q7Z7E8) -0.061
TMEM164 (UniProt Q5U3C3) -0.036
USP48 isoform 8 (UniProt Q86UV5) -0.036
USP15 (UniProt Q9Y4E8) -0.041
UFD1 isoform 1 (UniProt Q92890) 0.004
WDR46 (UniProt O15213) 0.008
USP14 (UniProt P54578) -0.023
XPNPEP3 (UniProt Q9NQH7) -0.013
UCHL5 (UniProt Q9Y5K5) -0.066
VPS16 (UniProt Q9H269) -0.105
XPO1 (UniProt O14980) -0.138
TNFRSF10A (UniProt O00220) 0.037
UBLCP1 (UniProt Q8WVY7) 0.068
TMEM189-UBE2V1 (UniProt I3L0A0) 0.022
VTI1A (UniProt Q96AJ9) -0.072
TNNC2 (UniProt P02585) 0.06
TMEM223 (UniProt A0PJW6) -0.045
U2AF1 isoform 2 (UniProt Q01081) 0.067
XRCC5 (UniProt P13010) -0.086
TNPO1 (UniProt Q92973) -0.034
VPS52 (UniProt Q8N1B4) -0.102
USP25 isoform 3 (UniProt Q9UHP3) -0.003
VPS50 (UniProt Q96JG6) -0.118
UBAP1 isoform 4 (UniProt Q9NZ09) -0.008
TNPO2 (UniProt O14787) -0.153
VPS18 (UniProt Q9P253) -0.21
TRIM28 (UniProt Q13263) 0.046

Compound: C[C@@H]1COCCN1C2=NC(=NC(=C2)C3(CC3)S(=O)(=O)C)C4=C5C=CNC5=CC=C4
Experiment: as above
Method in brief: as §1

log2 fold change, inactive:
TSG101 (UniProt Q99816) 0.082
VTA1 (UniProt Q9NP79) 0.056
VDAC1 (UniProt P21796) -0.004
WASHC2C, A0A096LPC5 0.031
VTI1B (UniProt Q9UEU0) 0.025
UBE2Q1 (UniProt Q7Z7E8) 0.092
TMEM106B (UniProt Q9NUM4) 0.389
TMEM164 (UniProt Q5U3C3) 0.139
USP48 isoform 8 (UniProt Q86UV5) 0.066
USP15 (UniProt Q9Y4E8) 0.05
UFD1 isoform 1 (UniProt Q92890) -0.032
WDR46 (UniProt O15213) -0.731
USP14 (UniProt P54578) 0.082
XPNPEP3 (UniProt Q9NQH7) 0.011
UCHL5 (UniProt Q9Y5K5) 0
VPS16 (UniProt Q9H269) -0.09
VAMP7 (UniProt P51809) 0.005
XPO1 (UniProt O14980) 0.089
TNFRSF10A (UniProt O00220) 0.047
UBLCP1 (UniProt Q8WVY7) -0.007
TMEM189-UBE2V1 (UniProt I3L0A0) 0.051
WASH2P (UniProt Q6VEQ5) -0.017
VTI1A (UniProt Q96AJ9) 0.038
TNNC2 (UniProt P02585) 0.04
TMEM223 (UniProt A0PJW6) 0.038
U2AF1 isoform 2 (UniProt Q01081) 0.03
XRCC5 (UniProt P13010) 0.047
TNPO1 (UniProt Q92973) 0.058
VPS52 (UniProt Q8N1B4) -0.031
TMEM263 (UniProt Q8WUH6) -0.029
USP25 isoform 3 (UniProt Q9UHP3) -0.017
VPS50 (UniProt Q96JG6) 0.044
UBAP1 isoform 4 (UniProt Q9NZ09) 0.07
TNPO2 (UniProt O14787) 0.046
VPS18 (UniProt Q9P253) -0.013
TRIM28 (UniProt Q13263) 0.048
